Laboratory results published in PubChem BioAssay.
Activity calls are given as the source filed them. Unless noted, how the calls were made is not given here.

Assays:
[1] = compounds binding Alexa647 anti-His antibody – biochemical, small-molecule microarray, 635 nm fluorescence, artefact control for SMM control protein annotation, primary screen (AID 1128); conditions: higher = more signal;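 further: score merges feature fluorescence with signal-to-noise for each printed compound spot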
[2] = tested on: Human papillomavirus type 1a E7 protein (residues 1-88); test: HPV1a E7 small-molecule binders, primary screen, biochemical, small-molecule microarray, residues 1-88, 635 nm (AID 1129); conditions: small-molecule microarray binding, fluorescence 635 nm; higher = more signal
[3] = target: Focal adhesion kinase 1 (Homo sapiens) (UniProt Q05397); test: PTK2 protein binding on printed compound slides – biochemical, small-molecule microarray, 635/667 nm fluorescence, BSA, DTT, primary screen (AID 1130); conditions: 635 nm fluorescence, higher = more signal;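 further: composite of spot emission at 667 nm and signal to noise over triplicate slides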
Focal adhesion kinase 1 (Homo sapiens), sequence (Q05397 whole entry, looked up): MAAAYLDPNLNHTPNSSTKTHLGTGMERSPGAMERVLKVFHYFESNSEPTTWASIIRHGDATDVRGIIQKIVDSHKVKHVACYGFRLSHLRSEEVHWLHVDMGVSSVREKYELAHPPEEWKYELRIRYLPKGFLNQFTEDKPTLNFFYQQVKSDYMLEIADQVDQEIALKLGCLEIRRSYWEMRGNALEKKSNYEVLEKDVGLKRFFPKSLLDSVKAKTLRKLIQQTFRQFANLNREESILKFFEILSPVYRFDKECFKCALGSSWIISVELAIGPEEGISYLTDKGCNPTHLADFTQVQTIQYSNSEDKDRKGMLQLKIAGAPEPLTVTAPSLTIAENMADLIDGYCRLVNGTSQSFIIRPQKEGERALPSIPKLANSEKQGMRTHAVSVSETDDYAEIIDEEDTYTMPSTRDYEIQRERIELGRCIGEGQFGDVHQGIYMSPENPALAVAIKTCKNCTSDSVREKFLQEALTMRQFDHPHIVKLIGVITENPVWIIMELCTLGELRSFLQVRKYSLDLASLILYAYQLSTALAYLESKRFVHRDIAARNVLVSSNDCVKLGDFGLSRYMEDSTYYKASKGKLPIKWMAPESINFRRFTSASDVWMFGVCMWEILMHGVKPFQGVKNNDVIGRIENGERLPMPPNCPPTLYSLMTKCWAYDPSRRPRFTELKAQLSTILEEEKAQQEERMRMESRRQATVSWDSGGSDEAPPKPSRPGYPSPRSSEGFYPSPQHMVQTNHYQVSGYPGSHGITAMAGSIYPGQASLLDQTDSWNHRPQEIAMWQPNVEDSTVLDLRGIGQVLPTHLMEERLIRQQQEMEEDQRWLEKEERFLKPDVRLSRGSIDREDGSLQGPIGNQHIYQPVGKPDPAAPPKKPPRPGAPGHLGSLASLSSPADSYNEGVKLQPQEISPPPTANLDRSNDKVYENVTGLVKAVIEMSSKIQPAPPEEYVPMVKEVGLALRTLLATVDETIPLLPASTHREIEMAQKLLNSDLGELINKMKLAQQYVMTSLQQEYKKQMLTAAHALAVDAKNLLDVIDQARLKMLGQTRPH

[4] = tested on: Fibrinogen (Alexa647-labelled); test: Alexa647-fibrinogen binding to printed small molecules – biochemical, small-molecule microarray, 635/667 nm fluorescence, artefact control for SMM control-protein annotation, profiling panel (AID 1131); conditions: fibrinogen-A647 binding fluorescence, higher = more signal;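 further: z-score merges 667 nm fluorescence with per-spot signal-to-noise over triplicate slides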
[5] = target: Follistatin (Homo sapiens) (UniProt P19883); test: FST protein binding to printed compounds – biochemical, small-molecule microarray, 635/667 nm fluorescence, primary screen (AID 1132); conditions: 635 nm fluorescence, higher = more signal
Follistatin (Homo sapiens), sequence (P19883 whole entry, looked up): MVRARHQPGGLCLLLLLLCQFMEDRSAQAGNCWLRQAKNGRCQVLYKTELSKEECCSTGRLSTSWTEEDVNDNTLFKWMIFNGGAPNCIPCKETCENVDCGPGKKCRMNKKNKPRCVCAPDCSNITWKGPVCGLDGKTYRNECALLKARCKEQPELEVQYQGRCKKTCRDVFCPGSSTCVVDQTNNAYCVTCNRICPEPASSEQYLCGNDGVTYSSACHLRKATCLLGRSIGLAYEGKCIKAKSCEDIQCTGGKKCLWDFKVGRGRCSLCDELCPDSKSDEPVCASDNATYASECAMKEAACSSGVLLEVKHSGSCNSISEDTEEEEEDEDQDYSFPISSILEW

[6] = target: Fibroblast growth factor 2 (Homo sapiens) (UniProt P09038); test: basic fibroblast growth factor binding to printed compounds – biochemical, small-molecule microarray, 635/667 nm fluorescence, primary screen (AID 1133); conditions: FGF2, fluorescence 635/667, higher = more signal
Fibroblast growth factor 2 (Homo sapiens), sequence (P09038 whole entry, looked up): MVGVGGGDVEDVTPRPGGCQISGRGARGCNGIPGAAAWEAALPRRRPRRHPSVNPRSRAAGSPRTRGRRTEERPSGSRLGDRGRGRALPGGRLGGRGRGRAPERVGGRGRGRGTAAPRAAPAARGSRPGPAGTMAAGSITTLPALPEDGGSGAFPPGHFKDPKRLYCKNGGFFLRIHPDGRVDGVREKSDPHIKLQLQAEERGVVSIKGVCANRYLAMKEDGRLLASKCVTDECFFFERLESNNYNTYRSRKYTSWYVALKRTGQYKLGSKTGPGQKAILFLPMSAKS

[7] = JC-1 mitochondrial potential readout, lung cancer cells – cell-based, A549, JC-1 fluorescence, basal, 24 h, 100 nL, profiling panel (AID 1138); conditions: higher = more signal;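 further: A549 lung adenocarcinoma cells under basal conditions with no added stimulus; test concentration not given here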
Lefty1 = Lefty1 protein binding to printed compounds – biochemical, small-molecule microarray, 635/667 nm fluorescence, primary screen (AID 1139); conditions: fluorescence 635/667, higher = more signal
[8] = tested on: wheat germ agglutinin (Triticum aestivum), Alexa647-labelled; test: Alexa647-WGA lectin binding to printed small molecules – biochemical, small-molecule microarray, 635/667 nm fluorescence, artefact control for SMM control-protein annotation, profiling panel (AID 1140); conditions: WGA-A647 binding, 635 nm fluorescence, higher = more signal;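 further: score merges 667 nm feature emission with signal to noise over triplicate slides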
[9] = target: Luciferin 4-monooxygenase (Photinus pyralis) (UniProt P08659); test: inhibition of purified Photinus pyralis luciferase – biochemical, luminescence, purified enzyme, 2006 set, primary screen (AID 1141); conditions: purified firefly luciferase, SteadyGlo luminescence, 30 min; higher = more signal, called active from +8 up or from −8 down;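 further: cell-free assay with purified firefly luciferase at 100 ng per well in PBS; test concentration not given here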
Luciferin 4-monooxygenase (Photinus pyralis), sequence (P08659 whole entry, looked up): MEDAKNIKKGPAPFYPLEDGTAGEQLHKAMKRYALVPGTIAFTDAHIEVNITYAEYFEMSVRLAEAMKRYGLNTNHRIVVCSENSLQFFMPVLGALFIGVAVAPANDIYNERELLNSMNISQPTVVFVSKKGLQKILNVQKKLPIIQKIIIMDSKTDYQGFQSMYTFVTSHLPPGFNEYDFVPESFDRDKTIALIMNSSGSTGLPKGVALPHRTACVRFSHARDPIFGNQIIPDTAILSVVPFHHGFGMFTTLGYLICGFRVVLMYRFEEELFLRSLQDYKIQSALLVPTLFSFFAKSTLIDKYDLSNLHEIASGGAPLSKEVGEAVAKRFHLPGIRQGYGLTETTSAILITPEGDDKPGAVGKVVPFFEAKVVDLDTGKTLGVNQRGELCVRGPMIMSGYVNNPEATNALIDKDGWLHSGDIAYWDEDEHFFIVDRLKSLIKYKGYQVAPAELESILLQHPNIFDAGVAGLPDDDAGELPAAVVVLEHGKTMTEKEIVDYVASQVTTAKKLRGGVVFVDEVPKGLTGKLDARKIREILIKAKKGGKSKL

[10] = tested on: Wnt5a (protein binding on small-molecule microarray); test: small molecules binding Wnt5a protein – biophysical, small-molecule microarray, 635/667 nm fluorescence, primary screen (AID 1142); conditions: 635 nm fluorescence, higher = more signal;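 further: fluorescence read at 667 nm with signal to noise per printed feature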
[11] = ATP-based viability of Huh7 replicon cells – cell-based, CellTiter-Glo luminescence, basal, 48 h, cytotoxicity control for HCV replication inhibitor project, primary screen (AID 1143); conditions: higher = more signal, called active from +8 up or from −8 down;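 further: Huh7 hepatoma cells carrying a hepatitis C replication reporter with no stimulus; test concentration not given here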
[12] = Pseudomonas biofilm growth suppression – PAO1 strain, BacTiter-Glo luminescence, LB-PBS, primary screen (AID 1144); conditions: P. aeruginosa PAO1 biofilm, 12 h, higher = more signal
[13] = basal CRE-LacZ reporter activity in PC12 – cell-based, unstimulated, primary screen (AID 1145); conditions: no forskolin, luminescence, 4.5 h, higher = more signal, called active from +8 up or from −8 down
[14] = forskolin-driven CRE-LacZ activity in PC12 – cell-based, CRE-LacZ reporter, forskolin-stimulated, primary screen (AID 1146); conditions: luminescence, 4.5 h, higher = more signal, called active from +8 up or from −8 down;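 further: PC12 cells with 6xCRE LacZ reporter stimulated by forskolin 10 µM; beta-galactosidase reporter signal reflecting CREB driven transcription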
[15] = target: Streptavidin (Streptomyces avidinii) (UniProt P22629); test: compounds binding control protein streptavidin – biophysical, small-molecule microarray, 635/667 nm fluorescence, artefact control for SMM compound annotation, primary screen (AID 1147); conditions: higher = more signal;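 further: signal reflects streptavidin binding to arrayed compounds as a control protein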
Streptavidin (Streptomyces avidinii), sequence (P22629 whole entry, looked up): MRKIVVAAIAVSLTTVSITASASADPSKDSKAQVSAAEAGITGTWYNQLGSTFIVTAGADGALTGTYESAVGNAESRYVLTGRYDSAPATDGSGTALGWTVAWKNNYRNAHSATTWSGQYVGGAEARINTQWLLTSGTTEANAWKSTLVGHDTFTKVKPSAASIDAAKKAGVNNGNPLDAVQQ

[16] = probe aInhba binding on compound microarray – biochemical, small-molecule microarray, 635/667 nm fluorescence, primary screen (AID 1148); conditions: higher = more signal;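 further: score merges 667nm spot fluorescence with signal-to-noise for antibody binding to printed compounds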
Torsin-1A (Homo sapiens) [17] = target: Torsin-1A (Homo sapiens) (UniProt O14656); test: TOR1A wild-type binding on microarray – cell lysate, small-molecule microarray, lysate, 635/667 nm, primary screen (AID 1149); conditions: COS7 hTOR1A-WT lysate, 635 nm fluorescence, higher = more signal
Torsin-1A (Homo sapiens), sequence (O14656 whole entry, looked up): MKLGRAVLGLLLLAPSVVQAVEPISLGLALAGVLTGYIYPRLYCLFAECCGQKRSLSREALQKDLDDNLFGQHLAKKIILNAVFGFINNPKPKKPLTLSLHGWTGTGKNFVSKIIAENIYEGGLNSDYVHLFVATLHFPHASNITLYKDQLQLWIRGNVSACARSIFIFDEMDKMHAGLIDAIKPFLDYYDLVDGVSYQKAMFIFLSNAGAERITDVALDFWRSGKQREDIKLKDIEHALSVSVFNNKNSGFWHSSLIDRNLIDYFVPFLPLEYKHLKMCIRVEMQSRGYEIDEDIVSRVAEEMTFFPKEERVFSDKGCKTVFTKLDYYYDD

Torsin-1A (Homo sapiens) [18] = target: Torsin-1A (Homo sapiens) (UniProt O14656); test: torsin A mutant lysate binding on microarrays – cell lysate, small-molecule microarray, COS7 lysate, 635/667 nm fluorescence, primary screen (AID 1150); conditions: COS7 hTOR1A mutant lysate, 635 nm fluorescence, higher = more signal;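 further: score pools 667 nm emission and signal to noise measuring lysate protein binding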
[19] = tested on: Sonic hedgehog protein (Shh); test: Sonic hedgehog microarray binding compounds – biochemical, small-molecule microarray, 635/667 nm fluorescence, primary screen (AID 1151); conditions: 635 nm fluorescence, higher = more signal;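 further: Shh protein binding to compounds spotted on small-molecule microarray slides; score combines spot fluorescence intensity with signal-to-noise across triplicate slides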

Row | SMILES | composite z-score [1] | composite z-score [2] | composite z-score [3] | composite z-score [4] | composite z-score [5] | composite z-score [6] | z-score [7] | composite z-score (Lefty1) | composite z-score [8] | z-score [9] | composite z-score [10] | z-score [11] | z-score [12] | z-score [13] | z-score [14] | composite z-score [15] | composite z-score [16] | composite z-score (Torsin-1A (Homo sapiens) [17]) | composite z-score (Torsin-1A (Homo sapiens) [18]) | composite z-score [19]
1 | COc1cccc([C@@H]2Oc3ccc(Br)cc3C(=O)[C@H]2O)c1 | 0.26 | 0.615 | 0.586 | 0.946 | 0.453 | 0.267 | 1.08 | 0.732 | 0.282 | -3.5 (inactive) | 0.134 | -3.91 (inactive) | -0.591 (inactive) | 4.08 (inactive) | 0.136 (inactive) | 0.286 | -0.089 | 0.561 | 1.1 | 0.936
2 | COC(=O)[C@@]1(Cc2ccc(F)cc2)[C@H]2c3cc(C(=O)N(C)C)n(Cc4ccc(OC)c(OC)c4)c3C[C@H]2CN1C(=O)c1ccccc1 | 0.835 | -0.267 | 1.71 | 0.661 | -0.405 | -0.346 | 0.362 | -0.614 | 0.63 | 1.22 (inactive) | 0.702 | -3.26 (inactive) | -0.642 (inactive) | 0.194 (inactive) | 0.426 (inactive) | 0.319 | 0.351 | 0.0209 | 0.1 | -0.715
3 | C=CC[C@@H]1C=C[C@H](ON=C2c3cc(OC)ccc3O[C@H](c3cccc(OC)c3)[C@H]2O)[C@@H](CO)O1 | -0.738 | -0.133 | 0.374 | 0.352 | -0.0389 | 0.369 | -0.102 | 0.873 | 0.499 | -0.101 (inactive) | -0.0596 | -0.375 (inactive) | 0.0436 (inactive) | 5.59 (inactive) | 0.442 (inactive) | 0.0285 | -0.182 | -0.0807 | -0.129 | 0.723
4 | O=C1[C@H]2[C@H]3[C@H](O)[C@H](O)CC(=NOCc4ccccc4)[C@H]3CC[C@H]2C(=O)N1c1cccc(Oc2ccccc2)c1 | 0.623 | 1.09 | 0.333 | 0.796 | 0.663 | 1.23 | 0.12 | 0.772 | 0.623 | 0.549 (inactive) | 0.242 | -2.26 (inactive) | 0.768 (inactive) | -0.384 (inactive) | -0.271 (inactive) | 0.293 | 0.0108 | 0.294 | 0.363 | 1.24
5 | CC(C)C[C@@H]1NC(=O)[C@H]2C[C@@H](C(=O)NCCCCCCN(C)C)[C@@H](c3cccc(OCCO)c3)N2C1=O | 2.19 | 1.01 | 0.204 | 0.0478 | 1.3 | 1.6 | -0.0993 | 1.65 | 0.591 | -0.156 (inactive) | 0.726 | 0.069 (inactive) | -0.402 (inactive) | 0.0124 (inactive) | -0.995 (inactive) | -0.305 | -0.0317 | 1.22 | 1.32 | 2.13
6 | CO[C@@H]1COC(=O)CC=C[C@@H](C)[C@@H]2C=C[C@@H](O)[C@@H](COC(=O)CC=C[C@H]1C)O2 | 0.235 | -0.912 | -0.0662 | -1.24 | 1.33 | 1.1 | -0.443 | 1.47 | -0.38 | -2.29 (inactive) | -0.141 | -0.972 (inactive) | -0.492 (inactive) | 0.343 (inactive) | 0.427 (inactive) | -0.0469 | -0.21 | 0.666 | 0.244 | 2.18
7 | CN(C)CCCNC(=O)[C@@H]1c2ccccc2C(=O)N(Cc2ccccc2)[C@H]1c1ccc(CO)cc1 | 0.514 | -0.958 | -0.193 | -0.355 | -0.242 | -0.158 | 1.85 | -0.201 | -0.0107 | -0.784 (inactive) | -0.142 | 0.143 (inactive) | 0.596 (inactive) | -0.295 (inactive) | -0.877 (inactive) | -0.844 | -0.128 | -0.146 | -0.725 | -0.336
8 | C#CCCCON=C1C[C@@H](O)[C@@H](O)[C@@H]2[C@@H]3C(=O)N([C@@H](C)c4ccccc4)C(=O)[C@@H]3CC[C@H]12 | 0.449 | 0.621 | 0.48 | 0.778 | 0.615 | 0.594 | -0.887 | 0.535 | 0.203 | 0.794 (inactive) | -0.216 | -3.38 (inactive) | -0.0158 (inactive) | 2.61 (inactive) | -0.428 (inactive) | 0.029 | -0.128 | 0.258 | 0.126 | 0.552
9 | C[C@H]1Cc2c(-c3ccccc3)nc3c(c2CO1)CN(CCOc1ccccc1)CC3 | 1.08 | 0.576 | 0.269 | 0.728 | 1.09 | 1.08 | 3.24 | 1.11 | 0.253 | -1.41 (inactive) | 0.379 | -0.239 (inactive) | -0.888 (inactive) | 2.92 (inactive) | -1.46 (inactive) | 0.277 | -0.0313 | 0.132 | 0.565 | 1.17
10 | CC(CCN1CCc2nc(-c3ccccc3)c(-c3ccccc3)cc2C1)=NOC[C@@H](C)[C@H](OCc1ccccc1)C(C)C | 1.45 | -1.69 | 0.123 | -0.242 | -1.45 | -1.14 | 0.436 | -0.677 | -0.469 | -1.09 (inactive) | -0.492 | 0.232 (inactive) | -0.612 (inactive) | 2.07 (inactive) | -0.17 (inactive) | -0.717 | -0.261 | -2.11 | -1.21 | -0.819
